Source: the supplement of paper PMC10849652
The full data set covers some 7,900 targets. This sample favours those with a hit. About 0.6% of all pairs of compound and target were hits.

How the values were obtained:
Assay in all cases: log2 fold change, soluble protein after heating vs DMSO (PISA); higher = thermal stabilisation; K562 cells, 10 uM, 30 min; active = over 0.2 and 3.5 SD of the protein, either way, in both replicates (recomputed)
[1] = compound: CC1=C(C=C(C=C1)NC(=O)C2=CC(=CC=C2)C(C)(C)C#N)NC3=CC4=C(C=C3)N=CN(C4=O)C
Outline: (§1)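 Values are thermal stability changes relative to control samples and are taken from duplicates. They are stated as log2 fold changes. Before quantification by TMTpro 16plex LC-MS/MS with equalised channel sums, K562 cells at 2×10^6 cells/mL were treated with 10 μM compound for 30 min, heated in aliquots for 3 min across 48°C-58°C, pooled, extracted in PBS with 0.5% NP-40 at 4°C, and centrifuged at 21,000xg for 90 min to give the soluble supernatant.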

[2] = compound: CC1=C(C=C(C=C1)NC(=O)C2=CC(=CC=C2)N(C)C)NC(=O)C3=CC=C(C=C3)O
Outline: as §1

[3] = compound: CC1=CC=C(C=C1)SC2=C3C=C(SC3=CN=C2)C(=O)N
Outline: as §1

[4] = compound: CC1=NC(=CC=C1)C2=C(N=C(N2)C(C)(C)C)C3=CC4=NC=CN=C4C=C3
Outline: as §1

[5] = compound: CCCCN(Cc1ccc(C(=O)NO)cc1)C(=O)Nc1ccccc1 [Nexturastat A]
Outline: as §1

[6] = compound: CCCS(=O)(=O)Nc1ccc(F)c(C(=O)c2c[nH]c3ncc(-c4ccc(Cl)cc4)cc23)c1F [vemurafenib]
Outline: as §1

[7] = compound: CCCS(=O)(=O)Nc1ccc(F)c(C(=O)c2c[nH]c3ncc(Cl)cc23)c1F
Outline: as §1

[8] = compound: CCCc1cc(C)[nH]c(=O)c1CNC(=O)c1cc(-c2ccnc(N3CCN(C)CC3)c2)cc2c1cnn2C(C)C
Outline: as §1

[9] = compound: CCN(CC)Cc1ccc2cc(COC(=O)Nc3ccc(C(=O)NO)cc3)ccc2c1 [givinostat]
Outline: as §1

[10] = compound: CCN(CCCOc1ccc2c(Nc3cc(CC(=O)Nc4cccc(F)c4)[nH]n3)ncnc2c1)CCOP(=O)(O)O [barasertib]
Outline: as §1

[11] = compound: CC[C@@H]1C(=O)N(C)c2cnc(Nc3ccc(C(=O)NC4CCN(C)CC4)cc3OC)nc2N1C1CCCC1
Outline: as §1

[12] = compound: CC[C@@H]1C(=O)N(C)c2cnc(Nc3ccc(C(=O)N[C@H]4CC[C@H](N5CCN(CC6CC6)CC5)CC4)cc3OC)nc2N1C(C)C [volasertib]
Outline: as §1

[13] = compound: CC[C@H](C)N1C=C(C2=C(C=C(C=C21)C3=CN=C(C=C3)N4CCNCC4)C(=O)NCC5=C(C=C(NC5=O)C)C)C
Outline: as §1

[14] = compound: CC[C@H](C)[C@@H](C(=O)N[C@@H]([C@@H](C)O)C(=O)N[C@@H](CC(C)C)C(=O)[C@]1(CO1)C)NC(=O)[C@H]([C@@H](C)CC)N(C)C(=O)C [epoxomicin]
Outline: as §1

[15] = compound: CCn1c(C(=O)N(C2CC2)C2CC2)cc2c3c(ncn3C)c(Nc3cc(C)n(C)n3)nc21
Outline: as §1

[16] = compound: CCn1cc(-c2ccnc3[nH]c(-c4cccc(CN(C)C)c4)cc23)c(-c2ccc(NC(=O)N(C)C)cc2)n1
Outline: as §1

[17] = compound: CN(C)CC(=O)Nc1ccc2[nH]c(=O)c3ccccc3c2c1
Outline: as §1

[18] = compound: CN(CCOC1=CC=C(C=C1)C[C@H]2C(=O)NC(=O)S2)C3=CC=CC=N3 (racemic) [rosiglitazone]
Outline: as §1

[19] = compound: CN1C2=C(C3=C1C(=O)N(N=C3)CC4=CC(=CC=C4)N)SC(=C2)S(=O)C
Outline: as §1

[20] = compound: CN1CCC(CNc2ccc3ncc(-c4cccc(OC(F)(F)F)c4)n3n2)CC1
Outline: as §1

Measured: log2 fold change

CSNK1A1 (UniProt P48729)
Chain of UniProt P48729 (P48729 whole entry, looked up): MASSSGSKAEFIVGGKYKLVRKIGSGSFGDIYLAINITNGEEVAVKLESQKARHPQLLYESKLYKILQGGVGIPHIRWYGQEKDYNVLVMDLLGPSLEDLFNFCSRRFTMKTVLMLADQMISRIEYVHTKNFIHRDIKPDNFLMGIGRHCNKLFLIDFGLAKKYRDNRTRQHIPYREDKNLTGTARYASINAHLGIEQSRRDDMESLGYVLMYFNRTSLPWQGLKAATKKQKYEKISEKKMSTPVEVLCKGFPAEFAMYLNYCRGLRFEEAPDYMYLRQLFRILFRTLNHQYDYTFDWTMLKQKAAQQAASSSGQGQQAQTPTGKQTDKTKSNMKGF
inactive: [1] -0.021 | [2] 0.03 | [3] -0.006 | [4] -0.12 | [5] 0.028 | [6] -0.006 | [7] 0 | [8] 0.031 | [9] 0.037 | [10] 0 | [11] -0.011 | [12] -0.117 | [13] 0.057 | [14] 0.046 | [15] -0.016 | [16] 0.008 | [17] -0.179 | [18] -0.028 | [19] 0.072 | [20] -0.067

CASTOR2 (UniProt A6NHX0)
Chain of UniProt A6NHX0 (A6NHX0 whole entry, looked up): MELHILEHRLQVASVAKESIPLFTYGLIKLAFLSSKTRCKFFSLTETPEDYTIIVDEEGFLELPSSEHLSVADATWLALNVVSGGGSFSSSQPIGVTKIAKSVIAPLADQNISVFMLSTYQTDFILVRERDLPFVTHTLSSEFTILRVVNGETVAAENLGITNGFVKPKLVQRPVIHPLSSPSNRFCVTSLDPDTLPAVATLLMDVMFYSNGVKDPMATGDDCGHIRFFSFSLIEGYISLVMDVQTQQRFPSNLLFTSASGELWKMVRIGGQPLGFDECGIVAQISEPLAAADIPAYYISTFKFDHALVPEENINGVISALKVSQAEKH
active: [7] -0.465
inactive: [1] -0.015 | [2] -0.01 | [3] 0.037 | [4] 0.033 | [5] -0.085 | [6] 0.046 | [8] -0.021 | [9] 0.041 | [10] 0.01 | [11] 0.025 | [12] 0.254 | [13] -0.042 | [14] 0.061 | [15] -0.024 | [16] 0.123 | [17] -0.035 | [18] 0.034 | [19] -0.022 | [20] 0.066

CES2 isoform 4 (UniProt O00748)
Chain of UniProt O00748 (O00748 whole entry, looked up): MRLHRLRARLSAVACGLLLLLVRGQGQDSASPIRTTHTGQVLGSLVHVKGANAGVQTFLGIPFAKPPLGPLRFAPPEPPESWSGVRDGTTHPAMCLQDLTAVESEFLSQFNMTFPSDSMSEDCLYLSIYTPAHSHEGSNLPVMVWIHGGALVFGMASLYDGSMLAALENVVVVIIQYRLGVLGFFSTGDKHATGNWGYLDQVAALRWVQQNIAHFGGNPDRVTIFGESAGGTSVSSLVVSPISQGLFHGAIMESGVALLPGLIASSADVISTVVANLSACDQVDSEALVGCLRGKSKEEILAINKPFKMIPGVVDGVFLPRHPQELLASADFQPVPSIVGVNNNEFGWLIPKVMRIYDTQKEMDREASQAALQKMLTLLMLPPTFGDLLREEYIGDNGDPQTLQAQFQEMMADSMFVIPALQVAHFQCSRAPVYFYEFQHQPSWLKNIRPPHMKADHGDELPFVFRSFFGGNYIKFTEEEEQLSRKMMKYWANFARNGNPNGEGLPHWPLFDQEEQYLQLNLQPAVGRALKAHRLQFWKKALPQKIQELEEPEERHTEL
inactive: [1] -0.003 | [2] -0.072 | [3] 0.005 | [4] -0.065 | [5] 0.058 | [6] -0.029 | [7] -0.105 | [8] 0.003 | [9] 0.021 | [10] 0.022 | [11] 0.033 | [12] 0.108 | [13] 0.1 | [14] -0.168 | [15] 0.187 | [16] -0.012 | [17] -0.02 | [18] 0.023 | [19] 0.034 | [20] 0.054

CKS1B (UniProt P61024)
Chain of UniProt P61024 (P61024 whole entry, looked up): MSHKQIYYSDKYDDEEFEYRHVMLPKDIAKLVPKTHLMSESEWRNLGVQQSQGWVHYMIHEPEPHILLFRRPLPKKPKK
inactive: [1] -0.043 | [2] -0.094 | [3] -0.121 | [4] 0.036 | [5] -0.005 | [6] 0.056 | [7] -0.17 | [8] -0.38 | [9] -0.034 | [10] 0.029 | [11] -0.028 | [12] 0.068 | [13] 0.094 | [14] 0.014 | [15] 0.025 | [16] 0.041 | [17] -0.024 | [18] -0.002 | [19] 0.022 | [20] -0.006

CDK5RAP3 isoform 4 (UniProt Q96JB5)
Chain of UniProt Q96JB5 (Q96JB5 whole entry, looked up): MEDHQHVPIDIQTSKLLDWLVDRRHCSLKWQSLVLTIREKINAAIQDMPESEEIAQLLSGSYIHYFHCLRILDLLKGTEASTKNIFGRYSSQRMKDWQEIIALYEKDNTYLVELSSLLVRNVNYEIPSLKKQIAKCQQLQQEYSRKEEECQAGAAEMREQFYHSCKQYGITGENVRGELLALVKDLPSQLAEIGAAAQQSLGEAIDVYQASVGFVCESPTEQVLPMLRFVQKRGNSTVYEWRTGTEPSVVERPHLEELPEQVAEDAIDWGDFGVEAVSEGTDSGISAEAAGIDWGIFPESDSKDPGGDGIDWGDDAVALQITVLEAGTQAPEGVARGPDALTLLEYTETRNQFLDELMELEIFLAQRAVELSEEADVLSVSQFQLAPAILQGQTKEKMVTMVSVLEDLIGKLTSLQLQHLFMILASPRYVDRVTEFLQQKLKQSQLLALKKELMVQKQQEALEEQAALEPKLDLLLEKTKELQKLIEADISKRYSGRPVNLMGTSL
active: [12] -0.296
inactive: [1] 0.018 | [2] -0.035 | [3] 0.008 | [4] 0.015 | [5] 0.051 | [6] 0.044 | [7] 0.077 | [8] -0.015 | [9] 0.109 | [10] 0.029 | [11] -0.056 | [13] 0 | [14] 0.021 | [15] -0.044 | [16] -0.007 | [17] 0.033 | [18] 0.055 | [19] -0.024 | [20] -0.002

CDC26 (UniProt Q8NHZ8)
Chain of UniProt Q8NHZ8 (Q8NHZ8 whole entry, looked up): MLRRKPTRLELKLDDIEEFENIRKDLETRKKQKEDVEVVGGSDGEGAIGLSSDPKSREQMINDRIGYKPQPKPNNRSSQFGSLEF
active: [6] 0.534
inactive: [1] -0.026 | [2] 0.029 | [3] -0.025 | [4] 0.021 | [5] 0.067 | [7] -0.048 | [8] 0.056 | [9] 0.056 | [10] 0.007 | [11] 0.06 | [12] 0.037 | [13] -0.068 | [14] -0.031 | [15] 0.085 | [16] 0.003 | [17] 0.158 | [18] -0.008 | [19] 0.107 | [20] 0.131

CCNK isoform 4 (UniProt O75909)
Chain of UniProt O75909 (O75909 whole entry, looked up): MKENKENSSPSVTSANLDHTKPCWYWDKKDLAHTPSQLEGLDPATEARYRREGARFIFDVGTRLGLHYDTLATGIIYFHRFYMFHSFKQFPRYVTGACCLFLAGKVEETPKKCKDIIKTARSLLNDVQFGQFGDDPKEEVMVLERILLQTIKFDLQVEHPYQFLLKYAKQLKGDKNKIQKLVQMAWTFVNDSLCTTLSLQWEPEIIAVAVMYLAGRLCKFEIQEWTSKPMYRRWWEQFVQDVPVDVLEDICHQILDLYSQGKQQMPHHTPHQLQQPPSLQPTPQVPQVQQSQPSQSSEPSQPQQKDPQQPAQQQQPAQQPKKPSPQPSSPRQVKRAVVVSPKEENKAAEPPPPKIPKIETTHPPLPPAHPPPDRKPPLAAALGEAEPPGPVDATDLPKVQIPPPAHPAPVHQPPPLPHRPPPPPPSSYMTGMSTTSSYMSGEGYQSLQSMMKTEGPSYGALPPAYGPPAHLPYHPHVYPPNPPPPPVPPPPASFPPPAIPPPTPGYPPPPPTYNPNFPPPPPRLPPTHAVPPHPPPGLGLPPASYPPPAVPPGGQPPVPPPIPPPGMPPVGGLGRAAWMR
inactive: [1] 0 | [2] 0.032 | [3] -0.032 | [4] -0.011 | [5] 0.024 | [6] -0.088 | [7] 0 | [8] 0.038 | [9] 0.014 | [10] -0.063 | [11] 0.099 | [12] 0.045 | [13] -0.018 | [14] -0.254 | [15] 0.025 | [16] 0.129 | [17] -0.051 | [18] -0.038 | [19] 0.105 | [20] 0.032

CDK13 (UniProt Q14004)
inactive: [1] 0.045 | [2] 0.027 | [3] -0.047 | [4] 0.056 | [5] -0.212 | [6] -0.056 | [7] -0.037 | [8] -0.011 | [9] -0.021 | [10] -0.029 | [11] 0.025 | [12] 0.09 | [13] 0.034 | [14] -0.032 | [15] 0.087 | [16] 0.018 | [17] 0.004 | [18] -0.002 | [19] 0.233 | [20] -0.047

CRK (UniProt P46108)
Chain of UniProt P46108 (P46108 whole entry, looked up): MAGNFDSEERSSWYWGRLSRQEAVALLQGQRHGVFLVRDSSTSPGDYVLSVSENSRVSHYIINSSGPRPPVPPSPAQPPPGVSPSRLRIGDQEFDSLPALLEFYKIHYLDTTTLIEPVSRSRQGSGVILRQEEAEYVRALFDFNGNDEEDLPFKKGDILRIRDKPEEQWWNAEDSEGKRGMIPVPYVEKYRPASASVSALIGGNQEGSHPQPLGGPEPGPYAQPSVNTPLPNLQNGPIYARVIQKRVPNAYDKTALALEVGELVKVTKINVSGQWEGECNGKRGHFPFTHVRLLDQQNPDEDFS
active: [1] -0.814
inactive: [2] -0.019 | [3] 0.015 | [4] 0.091 | [5] -0.006 | [6] 0.048 | [7] 0.009 | [8] -0.008 | [9] 0.002 | [10] 0.046 | [11] -0.059 | [12] -0.085 | [13] 0.005 | [14] 0.026 | [15] 0.002 | [16] -0.039 | [17] 0.002 | [18] 0.033 | [19] -0.028 | [20] -0.022

CHKA (UniProt P35790)
Chain of UniProt P35790 (P35790 whole entry, looked up): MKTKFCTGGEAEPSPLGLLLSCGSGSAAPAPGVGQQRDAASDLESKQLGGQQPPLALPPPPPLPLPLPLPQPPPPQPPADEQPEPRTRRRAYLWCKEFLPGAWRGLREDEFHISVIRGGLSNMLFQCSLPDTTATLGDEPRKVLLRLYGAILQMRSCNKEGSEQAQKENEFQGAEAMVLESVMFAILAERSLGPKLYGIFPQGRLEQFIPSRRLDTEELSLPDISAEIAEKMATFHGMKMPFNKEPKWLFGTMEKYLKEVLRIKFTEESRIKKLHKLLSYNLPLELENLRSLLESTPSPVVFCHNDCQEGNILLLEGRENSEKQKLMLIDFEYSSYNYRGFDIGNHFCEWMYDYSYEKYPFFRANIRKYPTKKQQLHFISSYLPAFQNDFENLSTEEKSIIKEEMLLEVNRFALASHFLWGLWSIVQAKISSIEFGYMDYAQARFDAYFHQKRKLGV
inactive: [1] -0.011 | [2] -0.048 | [3] -0.125 | [4] 0.033 | [5] 0.036 | [6] -0.017 | [7] 0.019 | [8] -0.164 | [10] 0.05 | [11] 0.22 | [12] 0.161 | [13] -0.077 | [14] 0.127 | [15] -0.001 | [16] 0.203 | [17] 0.043 | [18] 0.044 | [19] -0.082 | [20] 0.187
active: [9] 0.334

COCH (UniProt O43405)
Chain of UniProt O43405 (O43405 whole entry, looked up): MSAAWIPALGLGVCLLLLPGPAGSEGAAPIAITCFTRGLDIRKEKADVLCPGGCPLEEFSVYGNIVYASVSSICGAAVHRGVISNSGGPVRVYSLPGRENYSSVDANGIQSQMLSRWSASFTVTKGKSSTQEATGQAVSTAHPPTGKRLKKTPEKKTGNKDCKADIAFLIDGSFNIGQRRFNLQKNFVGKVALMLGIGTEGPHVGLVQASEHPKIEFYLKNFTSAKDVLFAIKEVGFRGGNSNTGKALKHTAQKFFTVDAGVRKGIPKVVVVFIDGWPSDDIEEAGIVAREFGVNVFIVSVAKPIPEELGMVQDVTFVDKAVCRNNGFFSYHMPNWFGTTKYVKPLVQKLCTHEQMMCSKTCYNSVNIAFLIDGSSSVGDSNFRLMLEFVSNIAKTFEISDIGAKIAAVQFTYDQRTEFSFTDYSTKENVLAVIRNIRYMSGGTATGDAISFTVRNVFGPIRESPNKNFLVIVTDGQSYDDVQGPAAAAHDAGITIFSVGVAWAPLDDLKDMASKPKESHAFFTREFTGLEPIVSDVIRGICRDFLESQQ
inactive: [1] 0.072 | [2] 0.053 | [3] 0.059 | [4] 0.005 | [5] 0.046 | [6] -0.067 | [7] -0.05 | [8] 0.076 | [9] -0.049 | [10] 0 | [11] 0.117 | [12] -0.08 | [13] -0.065 | [14] -0.153 | [15] 0.054 | [16] 0.075 | [17] -0.127 | [18] -0.056 | [19] 0.007 | [20] 0.076

CSK (UniProt P41240)
inactive: [2] -0.091 | [3] -0.01 | [4] 0.019 | [5] -0.046 | [6] 0.072 | [7] 0.054 | [8] 0.034 | [9] 0.035 | [10] 0.004 | [11] -0.132 | [13] 0.05 | [14] 0.014 | [15] -0.013 | [16] -0.075 | [17] 0.024 | [18] 0.032 | [19] -0.011 | [20] -0.147
active: [1] 0.325 | [12] -0.306

CKB (UniProt P12277)
inactive: [1] 0.016 | [2] -0.006 | [3] -0.008 | [4] 0.016 | [5] -0.032 | [6] 0 | [7] 0.015 | [8] -0.016 | [9] -0.013 | [10] -0.002 | [11] 0.002 | [13] 0.008 | [14] 0.044 | [15] 0.01 | [16] -0.108 | [17] 0.009 | [18] 0.03 | [19] -0.111 | [20] -0.056
active: [12] 0.265

COMT (UniProt P21964)
inactive: [1] 0.14 | [2] 0.009 | [3] -0.012 | [4] 0.019 | [5] 0.036 | [6] 0.011 | [7] 0.002 | [8] 0.005 | [9] 0.144 | [10] -0.006 | [11] 0.013 | [12] 0.073 | [13] 0.01 | [14] -0.023 | [15] -0.021 | [16] -0.01 | [17] 0.005 | [18] 0.039 | [19] -0.11 | [20] 0.142

CHERP (UniProt Q8IWX8)
inactive: [1] -0.042 | [2] -0.088 | [3] -0.053 | [4] 0.003 | [5] -0.006 | [6] 0.018 | [7] 0.127 | [8] 0.075 | [9] 0.107 | [10] 0.055 | [11] -0.162 | [13] -0.014 | [14] 0.064 | [15] -0.024 | [16] 0.022 | [17] 0.041 | [18] -0.004 | [19] 0.102 | [20] -0.05
active: [12] -0.888

CIZ1 (UniProt Q9ULV3)
Chain of UniProt Q9ULV3 (Q9ULV3 whole entry, looked up): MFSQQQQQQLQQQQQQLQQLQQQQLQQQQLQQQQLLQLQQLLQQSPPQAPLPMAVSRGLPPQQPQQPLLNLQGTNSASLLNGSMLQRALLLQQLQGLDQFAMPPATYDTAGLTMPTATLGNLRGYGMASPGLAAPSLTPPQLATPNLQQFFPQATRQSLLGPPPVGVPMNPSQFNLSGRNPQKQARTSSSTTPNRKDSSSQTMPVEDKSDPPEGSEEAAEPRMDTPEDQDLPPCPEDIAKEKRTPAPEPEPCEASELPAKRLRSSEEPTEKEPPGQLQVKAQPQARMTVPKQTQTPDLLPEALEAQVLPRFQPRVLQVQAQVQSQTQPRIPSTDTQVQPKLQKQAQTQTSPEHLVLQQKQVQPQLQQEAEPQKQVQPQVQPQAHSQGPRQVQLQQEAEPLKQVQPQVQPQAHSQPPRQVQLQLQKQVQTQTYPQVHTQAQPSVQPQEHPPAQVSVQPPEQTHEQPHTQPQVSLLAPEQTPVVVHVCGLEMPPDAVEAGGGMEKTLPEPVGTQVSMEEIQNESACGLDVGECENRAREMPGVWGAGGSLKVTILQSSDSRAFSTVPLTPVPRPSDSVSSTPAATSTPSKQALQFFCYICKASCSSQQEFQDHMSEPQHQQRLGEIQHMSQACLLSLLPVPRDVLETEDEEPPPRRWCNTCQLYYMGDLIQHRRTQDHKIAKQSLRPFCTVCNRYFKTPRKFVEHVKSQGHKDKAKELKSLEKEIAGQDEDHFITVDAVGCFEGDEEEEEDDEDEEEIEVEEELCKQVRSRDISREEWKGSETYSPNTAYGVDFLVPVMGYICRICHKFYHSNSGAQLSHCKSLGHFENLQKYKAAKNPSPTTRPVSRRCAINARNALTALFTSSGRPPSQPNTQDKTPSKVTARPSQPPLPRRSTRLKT
inactive: [1] -0.02 | [2] -0.027 | [3] -0.022 | [4] 0.059 | [5] 0.011 | [6] -0.018 | [7] -0.007 | [8] -0.033 | [9] 0.017 | [10] 0.001 | [11] 0.071 | [12] -0.022 | [13] 0.046 | [14] 0.086 | [15] -0.008 | [16] 0.017 | [17] -0.011 | [18] -0.034 | [19] 0.015 | [20] -0.035
